# Rows were chosen to be rich in hits. Some 3.5% of all compounds tested hit in one or more screens of this group.
# BH1578 lux ind: quorum light induction in luxS cqsA deficient V. cholerae; V. cholerae BH1578 lux reporter, luminescence, 6 h; activation, % at 18.7 µM; hit rate 0.16% among 350,000; AID 588436; in the data active = activation mostly above about 9.7%, no sharp cut-off; inconclusive = no clear call, values can overlap the other calls; inactive = mostly below about 3.7%
# Anthrax LF inh2: inhibitors of Bacillus anthracis lethal factor protease. P15917. multiplex microsphere protease cleavage assay, LF. inhibition, % at 10 µM. hit rate 0.12% among 360,000. AID 588501; also: plate controls were buffer without enzyme for full effect and enzyme alone for no effect
# BoNT-F LC inh: inhibitors of Botulinum neurotoxin F light chain protease. hit rate 0.22% among 360,000. inhibition, % at 10 µM. Multiplex microsphere protease cleavage assay, flow cytometry; in the data active = inhibition above about 35%, passing the limit was not always enough; inconclusive = no clear call, values can overlap the other calls; also: plate controls were buffer without enzyme for full effect and enzyme alone for no effect
# Autofluor counter: counter-screen for toxin protease inhibitors: compound fluorescence | compound autofluorescence counterscreen, microsphere flow cytometry; active compounds read high | fluorescence intensity (concentration not given with the values) | hit rate 3.1% among 360,000 | AID 624483; in the data active = fluorescence intensity above about 16000; inconclusive = no clear call, values can overlap the other calls
# BoNT-A LC inh2: blocks Botulinum neurotoxin A light chain protease | multiplex microsphere protease substrate cleavage, flow cytometry | inhibition, % at 10 µM | hit rate 0.17% among 360,000; also: plate controls were buffer without enzyme for full effect and enzyme alone for no effect
# * = called active by the depositor; i = inactive; ? = inconclusive; · = no result shown. Rule as the data show it, unless noted: active = inhibition above about 30%; inconclusive = no clear call, values can overlap the other calls; inactive = below that.
SMILES,BH1578 lux ind,Anthrax LF inh2,BoNT-F LC inh,Autofluor counter,BoNT-A LC inh2
O=S(=O)(c1ccc(N2CC=C(c3ccccc3)CC2)nc1)N1CCCC1,2,-1,-6,24332*,?
N/C(=N\OC(=O)c1ccccc1Cl)c1ccc(Cl)cc1,i,0,-6,2613,0
COc1ccc(Cn2nnnc2C(c2cc3cc(C)ccc3[nH]c2=O)N2CCN(C)CC2)cc1 (stereo unspecified),0,0,-4,3516,2
Cc1ccccc1OCC(=O)N1CCCc2ccccc21,0,0,-3,2477,0
CCOc1cc(NC(=O)C2CCCO2)c(OCC)cc1NC(C)=O (stereo unspecified),i,-3,-8,17626*,-3
CCn1cc(C=C2C(=O)c3ccccc3C2=O)c2ccccc21,i,34*,19,3399,70*
CCOC(=O)C1=C(C)NC(=O)NC1c1ccco1 (stereo unspecified),0,0,2,23226*,-1
CCc1ccc(C(=O)N2CCCC2)s1,0,-1,-3,16597*,?
O=C(CN1CCN(C(=O)CN2C(=O)NC3(CCCC3)C2=O)CC1)Nc1cccc(F)c1,-7,8,3,3878,0
COc1ccc(N2CC(C(=O)NCCCN3CCOCC3)CC2=O)cc1 (stereo unspecified),6,1,2,23842*,0
CCc1nc(C)cc(N)c1OCc1ccccc1,0,-1,1,17332*,-2
CC1(C(=O)NCc2cccc3ccccc23)CCN1Cc1ccccc1OC(F)F (stereo unspecified),0,1,-10,4203,-1
COC(=O)c1ccsc1NC(=O)CSc1nnnn1-c1ccccc1SC,0,-1,-4,24392*,-4
CCc1cccc(C)c1NC(=S)N(CCOC)C(C)c1ccco1 (stereo unspecified),0,-5,-12,3813,0
CN(C)c1nc(OCCNC(=O)COc2ccc(Cl)cc2Cl)nc(N(C)C)n1,i,-2,0,22763*,0
Cc1nnc(NC(=O)Oc2ccccc2)s1,-4,-2,4,9085,0
CCCC(=O)NC(c1ccc(OC)c(OC)c1)c1c(O)ccc2ccccc12 (stereo unspecified),i,1,-2,23446*,?
O=C(O)C1C2C=CC(O2)C1C(=O)Nc1ccc(S(=O)(=O)N2CCc3ccccc32)cc1 (stereo unspecified),0,0,-4,10413,0
CCOC(=O)COc1ccc2c(c1)C(=O)CC1(CCN(C(C)=O)CC1)O2,0,-3,-2,23933*,-2
CCn1nnc(NC(=O)CSc2ccc(Cl)cc2)n1,0,-1,-4,24449*,-3
CCn1c(SCc2nc3ccccc3c(=O)[nH]2)nnc1-c1cccnc1,i,1,1,23337*,?
CCn1c(=O)c2c(n3c(=S)[nH]nc13)-c1ccccc1CC21CCCCC1,0,0,-4,4193,0
O=C(NCc1cccs1)c1ccccc1,·,-18,-8,10577,-3
O=C(c1cc(-c2ccc(Cl)cc2)on1)N1CCOCC1,-1,-2,-2,21336*,-3
Cn1c(=O)[nH]c(=O)c2c1nc(Br)n2CCSc1nc2ccccc2o1,i,0,2,22279*,?
SMILES,BH1578 lux ind,Anthrax LF inh2,BoNT-F LC inh,Autofluor counter,BoNT-A LC inh2
CC(C)Cc1nnc(NS(=O)(=O)Cc2ccccc2)s1,0,2,8,21019*,7
O=C(NCCN1CCOCC1)c1cc(-c2ccc(Cl)c(Cl)c2)on1,0,-1,-9,5942,-1
COc1ccc(Cn2nnnc2C(c2cc3ccc(OC)cc3[nH]c2=O)N2CCCCCC2)cc1 (stereo unspecified),i,9,2,22040*,6
O=C(CSc1ncn(-c2ccccc2)n1)Nc1ccc2c(c1)OCCO2,0,0,-2,24180*,-1
CCOc1ccc(-c2c(C(=O)N/N=C/C3CC=CCC3)nnn2-c2nonc2N)cc1 (stereo unspecified),0,1,6,5297,2
CCc1nc2ccc(C(=O)NCc3ccc4c(c3)OCO4)cn2c1N(CC)Cc1cccc(Br)c1,0,-2,-3,4297,0
Cc1ccc(S(=O)(=O)NCC(=O)OC(C)C(=O)c2ccccc2)cc1 (stereo unspecified),i,0,-1,4655,0
COc1cc(OC)cc(-c2oc(=O)c3cc(OC)c(OC)cc3c2/C=C/c2ccc(F)cc2)c1,i,-2,-7,3895,0
COc1cccc(-c2nc(CS(=O)(=O)CC(=O)NCCc3cc(OC)ccc3OC)c(C)o2)c1,-2,-1,1,4428,1
O=C(Nc1c(Cl)cccc1Cl)c1cc(=O)n(Cc2ccccc2)c(=O)[nH]1,i,2,-1,21337*,?
O=S(=O)(c1cccs1)N1CCN(c2ccccn2)CC1,i,-3,-1,22816*,0
CC#CCCCC(=O)Nc1cc(OC)nc(OC)n1,-6,-1,4,22745*,2
Nc1c(-c2cccs2)cnn1-c1nc(-c2ccc(Cl)cc2Cl)cs1,-3,-3,-4,23441*,?
CCCCOc1ccc(S(=O)(=O)Nc2ccc(NC(C)=O)cc2)cc1,-2,-2,0,21764*,1
O=C(NCC1CCCO1)C1CC(c2ccccc2Cl)=NO1 (stereo unspecified),i,1,1,21967*,1
COc1ccc(C(CNC(=O)C(=O)Nc2ccc3c(c2)OCCO3)N2CCN(C)CC2)cc1 (stereo unspecified),i,0,19,5682,2
NS(=O)(=O)c1ccc(CCNC(=O)c2cc([N+](=O)[O-])ccc2N2CCCCC2)cc1,-10,-16,-12,3440,-1
CN1/C(=C\C=C2/SC(=S)N(CC(=O)O)C2=O)C(C)(C)c2ccccc21,0,-1,-10,2717,7
O=C(c1ccccc1-c1nc(-c2ccc(F)cc2)no1)N1CCCC1,i,-2,-8,2641,0
Cc1c(C(=O)NCc2ccc3c(c2)OCO3)cccc1[N+](=O)[O-],-1,-2,10,2370,-1
CC(C)C(c1nnnn1C1CCCC1)N1CCc2ccccc21 (stereo unspecified),i,-8,-2,17487*,6
O=C(COC(=O)[C@@H]1CC(O)CN1S(=O)(=O)c1ccc2c(c1)OCCO2)NCc1ccc(F)cc1 (stereo partly specified),-1,0,-6,4122,0
COc1ccccc1N(CC(=O)NCc1ccccc1)C(=O)CCC(=O)Nc1nccs1,0,3,-4,2910,0
c1ccc(-n2ncc3c(NCCN4CCCCC4)ncnc32)cc1,0,-1,6,3137,0
CCCc1[nH]nc2c1C(c1cc(OC)ccc1F)C(C#N)=C(N)O2 (stereo unspecified),0,-9,4,18896*,4
SMILES,BH1578 lux ind,Anthrax LF inh2,BoNT-F LC inh,Autofluor counter,BoNT-A LC inh2
COc1ccc(OC)c(C2=NOC(C(=O)NCC3CCCO3)C2)c1 (stereo unspecified),-2,-1,2,15476,2
O=C1C(c2ccc(F)cc2)N(CC2COc3ccccc3O2)C(=O)CN1C1CCCCC1 (stereo unspecified),0,-3,8,10837,0
COC(=O)c1ccc(NC2c3ncccc3C(=O)N2Cc2cccs2)cc1 (stereo unspecified),0,-2,-4,1971,0
O=C(Nc1cnccn1)C1c2ccccc2Oc2ccccc21,1,-1,2,19665*,2
COc1ccc(Oc2cn[nH]c2-c2ccc(O)cc2O)cc1,i,1,2,2561,1
COc1cc(C(C(=O)Nc2c(C)cccc2C)N(C)C(=O)c2ccc(-n3cnnn3)cc2)ccc1O (stereo unspecified),1,-3,-6,3826,0

# Compound activity deposited in PubChem by several laboratories.
